Assay outcomes deposited in PubChem by Sanford-Burnham Center for Chemical Genomics.
HIF-2a inh: HIF-2a reporter inhibitors, primary screen, luminescence, 786-0 RCC cells. 786-0 RCC cells HIF-2a reporter, luciferase luminescence, overnight. inhibition, % at 18.8 µM. 360,000 compounds, 0.72% hits;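 active means inhibition of the luminescence signal of 40% or more relative to plate controls, in a single-dose primary screen at 18.75 µM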
TROY signal inh: inhibitors of TROY-driven NF-kB signaling, primary screen, Q293 LMP1-TROYcd cells, NF-kB luciferase, uHTS; 360,000 compounds, 0.98% hits; inhibition, % at 10 µM; Q293 LMP1-TROYcd NF-kB luciferase reporter, 4 h; AID 1347056, 2019;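 active means compounds whose plate-normalised and pattern-corrected inhibition of the luciferase reporter signal at the single screening dose is 50% or more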
TWEAK Fn14 block: inhibitors of TWEAK-Fn14 signaling, primary screen, luciferase reporter cells, uHTS | TWEAK-stimulated Fn14 reporter cells, luciferase luminescence, 8 h | 360,000 compounds, 2% hits | AID 1159606, 2016 | inhibition, % at 10 µM; in the data active means inhibition above about 50%
KKLEB cytotox: cytotoxicity in KKLEB CF airway cells, primary screen, cytotoxicity control for CF NF-kB inhibitor project, cell-based, uHTS, fluorescence assay plates | KKLEB CF airway cells viability, ATPlite luminescence, overnight; stronger effect = lower value; cells stimulated with P. aeruginosa culture filtrate | activity change (cytotoxicity), % at 5 µM | 360,000 compounds, 0.36% hits;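 active means corrected activity change at or below -50% at 5 µM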
CF NFkB block: inhibitors of PAF-induced NF-kB signaling, primary screen, cell-based, GFP fluorescence, uHTS | KKLEB NF-kB-GFP reporter, GFP fluorescence overnight | inhibition, % at 5 µM | 360,000 compounds, 0.86% hits | AID 588850, 2011;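 active means at least 50% inhibition at 5 µM, scaled per plate between neutral and stimulator controls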;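 further: PAF is a Pseudomonas aeruginosa culture filtrate used as stimulus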
Peg3 promoter: Peg3 promoter-driven luciferase inhibitors, primary screen, cell-based, HeLa, luciferase luminescence | 360,000 compounds, 1.7% hits | HeLa PEG-Prom luciferase reporter, overnight | inhibition, % at 20 µM;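 active means inhibition of at least 50% at 20 µM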
Numbers stand for hits; - = inactive; . = no result given. Hits are enriched below; roughly 4% of the tested compounds scored in any of these assays.

SMILES | HIF-2a inh | TROY signal inh | TWEAK Fn14 block | KKLEB cytotox | CF NFkB block | Peg3 promoter
CC(=NNS(=O)(=O)c1ccc(C)cc1)c1ccccc1 | - | - | - | - | - | -
CCCCCc1cc(=O)oc2c(C(CCN(CC)CC)c3ccc(OC)cc3)c(OC)cc(OC)c12 (stereo not given) | - | - | - | - | - | 101
Cc1cc(C)c(OCC(=O)Nc2ccc(NC(=O)c3ccco3)cc2)c([N+](=O)[O-])c1 | - | - | - | - | - | -
Cc1ccc(S(=O)(=O)N(CC(=O)N2CCC(C)CC2)c2cccc(C)c2)cc1 | - | - | - | - | - | -
CC(C)(C)C(=O)Nc1ccc(Sc2ccc([N+](=O)[O-])cc2)cc1 | - | - | 51 | - | - | -
O=C(OCC(=O)N1CCCCC1)c1cccs1 | - | - | - | - | - | -
CCOC(=O)Cc1ccc(Nc2nc(NCc3cccs3)nc3ccsc23)cc1 | - | 55 | 65 | - | - | -
CCOc1ccc(C(=O)c2ccccc2C(=O)O)cc1OCC | - | - | - | - | - | -
Cc1cccc(NC(=S)NCC(C)CSc2ccc(Cl)cc2)c1 (stereo not given) | - | 51.5 | - | - | - | -
CC(=O)Nc1ccc(-c2ccnc3c2CC(C(=O)Nc2cccnc2)O3)cc1 (stereo not given) | - | - | - | - | - | -
Cc1ccc(S(=O)(=O)N2CCN(C(=O)CC3CCCC3)CC2)cc1 | - | - | - | - | - | -
C=CCN=C1NN=C(c2ccc3c(c2)OCCO3)CS1 | - | 68.9 | 66.7 | - | - | -
Cc1ccc(NC2=CC(=O)C(=O)c3ccccc32)c(C)c1 | - | 74 | 75 | - | 77 | -
O=[N+]([O-])c1cc(S(=O)(=O)N2CCCC2)ccc1OCc1ccccc1 | - | - | - | - | - | -
Cc1ccc(NC(=S)N/N=C/c2ccc(Cl)c([N+](=O)[O-])c2)cc1 | - | - | - | - | - | 86
CCN(CC)c1ccc(-c2nn3c(-c4n[nH]c5c4CCC5)nnc3s2)cc1 | - | 52 | - | - | - | -
CCCCN(CC)CCCNC(=S)Nc1ccc2nc(N3CCN(CC)CC3)cc(C)c2c1 | - | - | - | - | - | -
COc1ccc(N(C)C(=O)Cc2c(C(=O)O)[nH]c3ccccc23)c(OC)c1 | - | - | - | - | - | -
O=C(Nc1ccccc1Cl)N1CCN(c2ccccn2)CC1 | - | - | 101 | - | - | -
CCCCNC(=O)c1ccc(Cn2c(=S)[nH]c3c([nH]c4ccc(OC)cc43)c2=O)cc1 | - | - | - | -63 | 60 | 80
Nc1ccc(-c2nc3ccccc3s2)cn1 | - | - | - | - | - | -
CCC(C)NCCOc1ccc(C(C)(C)c2ccccc2)cc1 (stereo not given) | - | - | - | - | - | 81
CCOC(=O)N1CCN(Cc2c(F)cccc2F)CC1 | - | . | 71.2 | - | - | -
CCOC(=O)CCc1c(C)c2ccc(OCc3cc([N+](=O)[O-])ccc3OC)cc2oc1=O | - | - | - | -54 | - | -
C[C@@H]1C[C@H]2[C@@H]3CCC4=CC(=O)C=C[C@]4(C)[C@@]3(F)[C@@H](O)C[C@]2(C)[C@H]1C(=O)CO | - | - | - | - | 72 | -
SMILES | HIF-2a inh | TROY signal inh | TWEAK Fn14 block | KKLEB cytotox | CF NFkB block | Peg3 promoter
CCOC(=O)c1ccc(NC(=O)c2nc[nH]c2C(=O)NCCCCNC(=O)c2[nH]cnc2C(=O)Nc2ccc(C(=O)OCC)cc2)cc1 | - | - | - | - | - | 97
CSc1ccc(C2NN=C(c3ccccc3)S2)cc1 (stereo not given) | - | 51 | 77 | -61 | - | -
CC(C)C[C@H]1CN([C@@H](Cc2ccccc2)CN2CCCC2CN2C(=S)NC[C@@H]2Cc2ccccc2)C(=S)N1CC1CCCCC1 (stereo not given in full) | - | - | - | . | . | .
COc1ccc(C(CCNC(C)c2ccccc2)C(C)C)cc1 (stereo not given) | - | - | - | - | - | -
CCOC(=O)c1c(NC(=S)NCCc2ccccc2)sc2c1CC(C(C)C)OC2 (stereo not given) | - | - | - | - | 60 | -
CC(=O)Nc1cc(Cl)c(N=Cc2ccc(O)cc2O)cc1Cl | - | - | 77.3 | - | - | -
Cc1ccc(/C=N/Nc2ccc3ccccc3n2)o1 | - | - | 86 | - | - | -
Cc1ccc2[nH]c(=O)c(CN(CC3CCCO3)C(=O)c3cccs3)cc2c1 (stereo not given) | - | - | - | - | - | -
CN(C)S(=O)(=O)Oc1ccccc1C(=O)Nc1cccc(C(F)(F)F)c1 | - | - | - | - | - | -
O=C(O)C/C=C(/NC(=O)OCc1ccccc1)C(=O)OCc1ccccc1 | - | - | - | - | - | -
Cc1nc(Nc2nc3ccccc3o2)nc2c1CCC2 | - | - | 91 | - | - | -
Nc1ccn([C@@H]2O[C@H](CO)[C@@H](O)[C@@H]2O)c(=O)n1 | - | - | - | - | - | -
CC1CCC(NC(=O)CSc2ccc(S(=O)(=O)N(C)C)cn2)CC1 (stereo not given) | - | - | - | - | - | -
S=C1Cc2ccccc2N1 | - | - | 72 | - | - | 95
COC1=C(Nc2ccccc2)C(=O)c2ccccc2C1=O | - | - | - | - | 50.3 | -
Nc1nc(=S)c2[nH]c(=S)[nH]c2[nH]1 | - | - | - | - | - | -
Cc1ccc2occ(/C=N/NC(=O)c3ccccc3O)c(=O)c2c1 | - | - | 58 | - | - | -
CC1CCc2nc(NC(=O)C3COc4ccccc4O3)sc2C1 (stereo not given) | - | 82 | 96 | - | - | -
CCOc1cc(Br)c(C(C)NC(=O)c2cccnc2)cc1OCC (stereo not given) | - | - | - | - | - | -
CCOc1ccc(-c2nnc(-c3cccs3)o2)cc1 | - | - | 63.2 | - | - | -
CCOC(=O)CN(c1cccc(C(C)=O)c1)S(C)(=O)=O | - | - | - | - | - | -
Cc1cc(NC(=O)CSCC(=O)Nc2ccccc2OC(F)F)no1 | - | - | - | - | - | -
